Where “and” joins values, the source holds several entries; their conditions need not be identical. Equal values may be shown once. About 2,000 (36%) of roughly 5,500 compounds were called active. Inconclusive results (about 18%) are left out. Cut-off read from the data, not from the text of the source: active = normalized growth mostly below about 0.91 (no sharp cut-off); inconclusive = no clear call, values can overlap the other calls; inactive = mostly above about 0.92. The list shows a part of the results.
Assay: chemical genetic growth profiling, strain panel (AID 1159580);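 note: tested at 20 µM; growth read once vehicle control cultures reached saturation at 30 °C; 1 = growth at the plate median or of vehicle wells; lower values mean less growth of the strain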
Conditions: S. cerevisiae deletion strains, growth OD

Measured: normalized growth

CC(C)Cn1c(=O)n(C)c(=O)c2[nH]cnc21
inactive: locus YAL013W, strain DEP1, hits give low values 0.999 | locus YAL021C, strain ccr4, hits give low values 1.03 and 0.994 | locus YAL026C, strain drs2, hits give low values 1 and 1.03 | locus YAL030W, strain snc1, hits give low values 0.99 and 1 | locus YAL040C, strain CLN3, hits give low values 0.982 | locus YBL061C, strain skt5, hits give low values 0.992 and 1.02 | locus YBR009C, strain hhf1, hits give low values 1.01 and 0.995 | locus YBR021W, strain FUR4, hits give low values 0.966 | locus YBR023C, strain chs3, hits give low values 1 and 1.01 | locus YBR171W, strain sec66, hits give low values 0.998 and 1.03 | locus YBR229C, strain ROT2, hits give low values 0.982 | locus YBR231C, strain swc5, hits give low values 0.989 and 1.01 | locus YBR279W, strain paf1, hits give low values 0.996 and 1 | locus YCL011C, strain gbp2, hits give low values 1.01 and 1 | locus YCL016C, strain dcc1, hits give low values 0.984 and 0.981 | locus YCL029C, strain bik1, hits give low values 0.984 | locus YCL061C, strain MRC1 (second series), hits give low values 0.984 | locus YCL061C, strain MRC1, hits give low values 1 | locus YCL069W, strain vba3, hits give low values 1 | locus YCR088W, strain abp1, hits give low values 1 and 1.01 | locus YDL005C, strain med2, hits give low values 1 and 1.01 | locus YDL035C, strain GPR1, hits give low values 1.01 | locus YDL040C, strain nat1, hits give low values 0.988 and 1.01 | locus YDL074C, strain BRE1, hits give low values 1.03 | locus YDL101C, strain DUN1, hits give low values 0.984 | locus YDL134C, strain PPH21, hits give low values 0.991 | locus YDL185W, strain tfp1, hits give low values 0.988 | locus YDL192W, strain arf1, hits give low values 0.996 | locus YDR001C, strain nth1, hits give low values 1 and 1.01 | locus YDR069C, strain doa4, hits give low values 0.987 and 1.02 | locus YDR101C, strain arx1, hits give low values 0.989 | locus YDR137W, strain rgp1, hits give low values 0.976 and 0.984 | locus YDR150W, strain NUM1, hits give low values 0.998 and 0.994 | locus YDR159W, strain sac3, hits give low values 0.965 and 1.04 | locus YDR162C, strain NBP2, hits give low values 1.03 | locus YDR195W, strain ref2 0.969 and 0.994 | locus YDR297W, strain sur2, hits give low values 0.987 and 1 | locus YDR318W, strain mcm21, hits give low values 0.974 | locus YDR334W, strain swr1, hits give low values 1.04 and 1.03 | locus YDR335W, strain msn5, hits give low values 1.01 | locus YDR363W, strain ESC2, hits give low values 0.991 | locus YDR388W, hits give low values 0.985 | locus YDR392W, strain spt3, hits give low values 1 and 0.935 | locus YDR502C, strain sam2, hits give low values 0.997 | locus YEL003W, strain gim4, hits give low values 1.02 | locus YEL037C, strain rad23, hits give low values 1.02 and 1.01 | locus YEL061C, strain CIN8 (second series), hits give low values 1.03 and 1 | locus YEL061C, strain CIN8, hits give low values 0.995 | locus YER002W, strain NOP16, hits give low values 0.994 | locus YER015W, strain faa2, hits give low values 1.01 and 1 | locus YER016W, strain bim1, hits give low values 0.987 and 1.01 | locus YER110C, hits give low values 0.977 | locus YER111C, strain swi4, hits give low values 0.977 and 1.02 | locus YER155C, strain BEM2 (second series), hits give low values 1.01 | locus YER155C, strain BEM2, hits give low values 0.984 | locus YER167W, strain BCK2, hits give low values 0.964 | locus YFR010W, strain ubp6, hits give low values 1.01 and 1.03 | locus YGL078C, strain dbp3, hits give low values 0.992 | locus YGL086W, strain mad1, hits give low values 0.951 | locus YGL167C, strain pmr1, hits give low values 0.995 and 1.01 | locus YGL173C, strain kem1, hits give low values 1 and 1.02 | locus YGL227W, strain vid30, hits give low values 0.973 and 1.01 | locus YGL240W, strain doc1, hits give low values 1.02 and 1.03 | locus YGL248W, strain PDE1, hits give low values 0.984 | locus YGL253W, strain hxk2, hits give low values 1.01 and 1.04 | locus YGR078C, strain PAC10, hits give low values 1.03 | locus YGR135W, strain pre9, hits give low values 0.998 | locus YGR229C, strain SMI1, hits give low values 1 | locus YGR252W, strain gcn5, hits give low values 0.955 | locus YHR013C, strain ard1, hits give low values 0.972 and 0.993 | locus YHR027C, strain rpn1, hits give low values 0.994 and 1.01 | locus YHR030C, strain SLT2, hits give low values 0.99 and 0.987 and 0.97 | locus YHR079C, strain IRE1 (second series), hits give low values 0.996 | locus YHR079C, strain IRE1, hits give low values 0.99 and 0.969 | locus YHR094C, strain hxt1, hits give low values 0.985 | locus YHR129C, strain ARP1, hits give low values 0.99 | locus YHR142W, strain chs7, hits give low values 0.983 and 1 | locus YHR200W, strain rpn10, hits give low values 0.982 | locus YIL066C, strain RNR3, hits give low values 0.965 | locus YIL073C, strain SPO22, hits give low values 0.944 | locus YIL125W, strain kgd1, hits give low values 0.996 | locus YIR030C, strain dcg1, hits give low values 0.987 | locus YJL092W, strain hpr5, hits give low values 1.01 and 1 | locus YJL095W, strain BCK1 (second series), hits give low values 0.991 and 1.01 | locus YJL095W, strain BCK1, hits give low values 0.992 and 1.01 and 0.971 | locus YJL115W, strain asf1, hits give low values 1.01 | locus YJL129C, strain trk1, hits give low values 0.974 and 1 | locus YJL134W, strain LCB3, hits give low values 0.984 | locus YJL154C, strain vps35, hits give low values 1.01 | locus YJL164C, strain tpk1, hits give low values 1 and 0.973 | locus YJL166W, strain qcr8, hits give low values 1.02 and 1.01 | locus YJL168C, strain set2, hits give low values 0.995 | locus YJL187C, strain SWE1 (second series), hits give low values 0.998 | locus YJL187C, strain SWE1, hits give low values 1 and 0.99 | locus YJR043C, strain POL32, hits give low values 0.983 | locus YJR066W, strain TOR1, hits give low values 0.923 and 0.916

From PubChem BioAssay AID1159580 (chemical genetic matrix, 2015)
